From PubChem BioAssay
Hits are enriched below; roughly 1.8% of the tested compounds scored in any of these assays.
ABCB6 inh 2: inhibitors of human ABC transporter ABCB6 | 360,000 tested, 0.19% active | K562-ABCB6 porphyrin accumulation, flow cytometry, 1 h; hits give low values | Q9NP58 | fluorescence ratio to DMSO, % at 10 µM;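 active = fluorescence ratio to DMSO below 75%, the collection mean minus 3 SD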;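 note: signal is porphyrin accumulated inside mitochondria; 100% equals median channel fluorescence of DMSO control wells; lower ratio means ABCB6 inhibition with less porphyrin fluorescence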
Target sequence (Q9NP58 whole entry, looked up): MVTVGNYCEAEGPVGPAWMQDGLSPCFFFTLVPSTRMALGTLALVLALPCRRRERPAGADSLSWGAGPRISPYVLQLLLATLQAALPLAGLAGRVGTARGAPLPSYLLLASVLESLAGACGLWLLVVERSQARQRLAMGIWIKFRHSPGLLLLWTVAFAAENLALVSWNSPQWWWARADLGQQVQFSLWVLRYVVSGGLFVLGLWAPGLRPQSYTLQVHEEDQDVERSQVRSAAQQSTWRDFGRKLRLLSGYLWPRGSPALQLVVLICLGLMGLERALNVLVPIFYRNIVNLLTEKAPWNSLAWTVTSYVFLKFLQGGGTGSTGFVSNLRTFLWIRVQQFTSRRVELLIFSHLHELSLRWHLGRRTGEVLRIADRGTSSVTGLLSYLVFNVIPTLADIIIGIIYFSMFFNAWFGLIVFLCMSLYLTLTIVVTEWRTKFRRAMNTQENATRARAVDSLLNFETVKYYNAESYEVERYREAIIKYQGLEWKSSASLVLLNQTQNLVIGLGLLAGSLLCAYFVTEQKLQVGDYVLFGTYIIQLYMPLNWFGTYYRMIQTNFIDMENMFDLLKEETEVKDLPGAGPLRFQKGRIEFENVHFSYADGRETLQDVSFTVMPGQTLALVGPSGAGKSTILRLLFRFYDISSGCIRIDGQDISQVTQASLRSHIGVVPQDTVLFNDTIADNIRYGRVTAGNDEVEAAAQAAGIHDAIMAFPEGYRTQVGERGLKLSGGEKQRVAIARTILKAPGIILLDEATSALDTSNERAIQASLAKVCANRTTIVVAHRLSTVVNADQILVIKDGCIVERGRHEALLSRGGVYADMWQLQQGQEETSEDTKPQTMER
Myeloid diff 2: promotes myeloid progenitor differentiation | ER-HoxA9 myeloid progenitors, lysozyme-GFP differentiation, flow cytometry | calls only at 10 µM | 360,000 tested, 1% active;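 active = normalized GFP-positive differentiation at or above the plate's own cutoff, the solvent-only control mean plus 3 SD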;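 note: cells exposed to compound for four days before flow analysis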
Granule exo inh: lytic granule exocytosis inhibition; TALL-104 LAMP-1 surface exposure, flow cytometry; cells stimulated with thapsigargin and PMA; inhibition, % at 10 µM; 360,000 tested, 0.66% active;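 active = inhibition above about 55%, limit read from the data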
Active calls of the source: *; i = inactive; ? = inconclusive; . = not tested or not shown; + = active, no number.

SMILES	ABCB6 inh 2	Myeloid diff 2	Granule exo inh
COc1cc(-c2cc(NC=O)c3ncc(-c4cccc(C(=O)N(C)C)c4)n3c2)cc(OC)c1OC	92	i	13
S=C1Cc2ccccc2N1	104	.	94*
CCc1nn(CC(=O)NCCCN(C)Cc2ccccc2)c(=O)c2cc3sc(C)cc3n12	103	i	5
COc1ccc(S(=O)(=O)N2CCC(C(=O)NCc3ccccn3)CC2)cc1OC	101	i	-2
O=S(=O)(c1ccccc1)N1CN(c2ccc(F)cc2F)c2nc3ccccc3nc21	98	i	3
COc1ccc(CNC(=O)c2sc(=O)n(Cc3ccccc3OC)c2C)cc1	98	i	-8
Cc1ccc2nc(-c3ccc4c(c3)OCCO4)cn2c1	101	.	18
c1ccc(-c2cnn3c(-c4ccccc4)c(-c4ccccc4)nc3n2)cc1	855	+	2
O=C(c1ccc(S(=O)(=O)Cc2cc(F)ccc2F)c([N+](=O)[O-])c1)N1CCCCC1	99	+	-1
CN(CCO)c1ccc(C=NNc2ccc([N+](=O)[O-])cc2S(=O)(=O)Nc2ccccc2C(=O)O)cc1	96	i	13
CCCN1C(=O)/C(=C/C=C2\N(CC)c3ccccc3C2(C)C)SC1=S	i	+	13
COC(=O)[C@]12CCCCC=C1N(Cc1ccco1)C(=O)[C@H](CC(=O)NCc1ccccc1)C2	95	i	1
O=C(Cn1cc2c(n1)CCCC2)NC1CCCCCC1	104	i	4
CCCCNC(=S)NNC(=O)c1cc(C2CC2)nc2ccccc12	97	?	-2
CN(C)CCCNS(=O)(=O)c1ccc(Cl)s1	?	i	-2
Cc1noc(C)c1COC(=O)c1csc2c1CCC(C)C2 (centres undefined)	94	i	-5
CC(=O)Nc1ccc(S(=O)(=O)NNC(=S)NCc2ccco2)cc1	95	+	-8
O=S1(=O)CC(N2CCCC2)CN1Cc1ccccc1 (centres undefined)	98	i	-2
Cn1nc(-c2ccccc2)c(C(O)c2ccc(Cl)cc2)c1Cl (centres undefined)	100	i	1
O=C(Nc1ccc2c(c1)OCCO2)C(c1ccncc1)n1c(=O)c(-c2cc3ccccc3[nH]2)nc2ccccc21 (centres undefined)	.	+	-2
O=C(Nc1ccc(S(=O)(=O)N2CCCC2)cc1)c1ccc(F)cc1	105	i	2
O=S(=O)(c1ccc(N2CCCC2)cc1)C(F)(F)F	96	+	-5
COc1ccc(N=C(N)N=C(N)N)c(OC)c1	104	i	-3
CC(Sc1nnc(Nc2ccccc2)s1)C(=O)Nc1nc(-c2ccccc2)cs1 (centres undefined)	135	+	4
COc1ccc(/C=C/c2ccccc2)cc1[C@H]1[C@H]2C=CC[C@@H](C)[C@@H]2C(=O)N1Cc1ccccc1	101	i	-2
SMILES	ABCB6 inh 2	Myeloid diff 2	Granule exo inh
S=c1nc(Cc2ccc(Cl)cc2)[nH]c2ccccc12	100	i	0
Cc1ccc(NC2=CC(=O)CC(C)(C)C2)c(N)c1	116	+	2
CCN(Cc1ccccc1)C1CCN(Cc2ccc(SC)cc2)CC1	90	i	0
COc1ccc(OC)c(NC(=O)CSc2nncc(=O)n2N)c1	95	i	-3
OC(c1ccccc1)c1ncc(-c2cccc(OCc3ccccc3)c2)[nH]1 (centres undefined)	98	i	-1
Nc1nc(N)c2c(ccc3c2ccn3Cc2cccc([N+](=O)[O-])c2)n1	94	+	13
CCN(Cc1ccccc1)C(=O)C1CCN(Cc2ccc(SC)cc2)CC1	98	i	-2
O=C(Cc1ccc([N+](=O)[O-])cc1)N/N=C/c1ccc([N+](=O)[O-])o1	104	+	6
COc1cccc(Oc2cnc(N)nc2-c2ccc(OC)cc2O)c1	95	i	8
O=C(COc1ccc(Br)cc1)Nc1ccc(Cc2ccncc2)cc1	94	i	9
Cc1ccc(S(=O)(=O)N2CCN(C(=O)CSCc3ccc(C(C)C)cc3)CC2)cc1	85	i	-4
